Only some compounds are listed: those with a hit (about 2.9% of all), similar ones and a draw of the others.
A549 viability: kills or reduces viability of A549 cells in Nrf2 counter-screen | A549 ARE-Fluc cells, CellTiter-Fluor viability, 18-24 h | Potency, µM (titrated, usually from 46 µM), hits mostly inhibitors | 0.16% of 390,000 active | AID 504648
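A549 ARE_Fluc cells in 5% FBS OPTI-MEM were exposed to compounds in concentration-response for 18-24 h at 37 deg C. Viability was read by CellTiter-Fluor fluorescence (Ex 405/Em 525) after 30 min, before the luciferase read.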
Nrf2 activator: Nrf2 pathway activation. 0.31% of 410,000 active. Potency, µM (series often up to 46.1 µM), actives largely listed as activators. AREc32 ARE-luciferase reporter (MCF7-derived line), luminescence, 24 h; note: nearly all actives have a fitted effect of over 65% in size
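Nrf2 activation is followed as ARE-luciferase induction in the AREc32 line after one day of compound treatment; luminescence is read with Steady-Glo.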
Nrf2 block: blocks Nrf2 signaling. A549 ARE-Fluc reporter, luciferase luminescence, 18-24 h. Potency, µM (series often up to 46 µM), usual class: inhibitors. 2.1% of 360,000 active. AID 504444; note: nearly all actives have a fitted effect of over 60% in size
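Reporter: ARE-Fluc in A549. Exposure: 18-24 h, 37 °C, 5% CO2, 5% FBS OPTI-MEM. Readouts: fluorescent cytotoxicity (CellTiter-Fluor), then luminescent Nrf2 signal after BugLite.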
S2 tox: viability counter-screen for ATXN expression inhibitors | S2 cells (HEK-293 line with an ATXN2-luciferase reporter) viability, CellTiter-Fluor protease fluorescence, 24 h | Potency, µM (series often up to 56.7 µM), hits mostly cytotoxic | 0.49% of 400,000 active | AID 651635; note: nearly all actives have a fitted effect of over 40% in size
ATXN2 expr inh: inhibitors of ATXN2 expression; HEK-293 ATXN2-luciferase reporter, luminescence, 24 h; Potency, µM (highest dose often 57 µM), hits mostly inhibitors; 0.72% of 360,000 active; AID 1745845; note: nearly all actives have a fitted effect of over 55% in size
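qHTS (up to 57 uM final) was run with 24 h compound exposure of reporter cells at 37 °C. Each well was multiplexed: SteadyGlo luminescence measured ATXN2-luciferase expression after a fluorogenic Gly-Phe-AFC viability readout (25 uM final).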
Of the large screens only hits and unclear results are named; the others gave an inactive call; ! = not confirmed by another sample. Calls come from the whole dose curve; as a rule, active = well fitted curve in the direction sought with a large enough effect; inconclusive = small, poorly fitted or top-dose-only effect, or another doubt; inactive = no such curve, though single readings can be large; an effect the other way counts as inactive or inconclusive.

COC(=O)c1cccc(C(=O)N2CCc3c(cnc(C)c3CNC(=O)/C=C/c3cccs3)C2)c1	none (no result: A549 viability, Nrf2 activator, Nrf2 block, ATXN2 expr inh)
Cc1cn([C@@H]2C[C@@H](O)[C@H](CO)O2)c(=O)[nH]c1=O	none (no result: A549 viability, Nrf2 activator, Nrf2 block, S2 tox)
Cc1cc(C(=O)Nc2ccccc2-c2nc(CNC(=O)C3(C)CCCCC3)c(C)o2)c(C)o1	none (no result: A549 viability, Nrf2 activator, Nrf2 block, ATXN2 expr inh)
CC(=O)c1ccc(N2CCN(C(=O)C3CCCN(S(=O)(=O)c4ccc(Br)s4)C3)CC2)cc1 (configuration not stated)	Nrf2 block 16.4µM
CCCCCCCCCCCCCCCC[N+](C)(C)CC	S2 tox 17.8µM, ATXN2 expr inh 14.1µM
C=CCNS(=O)(=O)c1nc(C)c(Cl)c(C)c1C#N	Nrf2 activator 11.2µM
Cc1ccc(-c2ccnc(-n3ncc(C(=O)N4CCCCC4c4cccnc4)c3C3CC3)n2)o1 (configuration not stated)	none (no result: A549 viability, Nrf2 activator, Nrf2 block, ATXN2 expr inh)
Cc1cnc(-n2ncc(C(=O)NCCc3ccncc3)c2-c2cccs2)nc1-c1ccc(F)cc1	none (no result: A549 viability, Nrf2 activator, Nrf2 block, ATXN2 expr inh)
Cc1nc(N2CCN(c3ccccn3)CC2)c2c(C)c(C(=O)N3CCN(c4ccc(F)cc4)CC3)sc2n1	Nrf2 block 18.4µM, S2 tox inconclusive, ATXN2 expr inh inconclusive
CCCN=C1N/C(=C\c2ccco2)C(=O)N1c1ccccc1	none
Cc1nc2ccccc2n1/N=C/c1ccc([N+](=O)[O-])o1	A549 viability inconclusive, Nrf2 block 21µM, ATXN2 expr inh inconclusive
Cn1c(=O)n(C)c2cc(NS(=O)(=O)c3ccc(C(C)(C)C)cc3)c(NCc3ccccc3)cc21	A549 viability inconclusive, Nrf2 block 10µM, S2 tox inconclusive
COc1ccc(-c2nc3cc(NC(=O)Cc4ccc(OC)c(OC)c4)ccc3o2)cc1	A549 viability inconclusive, Nrf2 block 14.6µM
FC(F)(F)c1cccc(Cc2noc(CN3CCC(c4ccncc4)CC3)n2)c1	Nrf2 block 18µM, ATXN2 expr inh inconclusive
Cc1ccc(C(=O)Nc2ccc(N3CCN(C(=O)c4ccco4)CC3)cc2)c(Cl)c1	Nrf2 block inconclusive
CCOC(=O)c1ccccc1NC(=O)CSc1nnc(CC)n2c1cc1occc12	none (no result: S2 tox, ATXN2 expr inh)
Cc1ccc2oc(-c3ccc(NC(=O)c4oc5ccc(Cl)cc5c4C)cc3)nc2c1	none
O=C1C(Cl)=C(N2CCC(C(=O)O)CC2)C(=O)c2ccccc21	Nrf2 activator inconclusive, ATXN2 expr inh 25µM
Cc1cc(C)c(C(=O)NCc2nc(-c3cccc(NC(=O)C4CCCN(C)C4)c3)oc2C)[nH]1 (configuration not stated)	none (no result: A549 viability, Nrf2 activator, Nrf2 block, ATXN2 expr inh)
C#CC(=O)N(c1cccc(OC)c1)C(C(=O)NC1CCCC1)c1cccs1 (configuration not stated)	Nrf2 block 16.4µM, S2 tox 1.58µM, ATXN2 expr inh 1.58µM
COc1ccc(/C=C/C(=O)c2ccc([N+](=O)[O-])o2)cc1	Nrf2 activator inconclusive, S2 tox inconclusive, ATXN2 expr inh inconclusive
Cc1ccc(S(=O)(=O)N2[C@@H](c3ccc(C(C)(C)C)cc3)C(C(=O)O)=CC[C@H]2c2cccs2)cc1	Nrf2 block inconclusive
CC(=O)N[C@@H](CO)C(=O)N[C@@H](CC(=O)O)C(=O)N[C@@H](CCCCN)C(=O)N1CCC[C@H]1C(=O)O	none (no result: A549 viability, Nrf2 activator, Nrf2 block)
O=C(CCCl)NCc1ccccc1	none (no result: A549 viability, Nrf2 activator, Nrf2 block)
CN(C)CCNC(=O)c1ccc2c(c1)N(Cc1c(F)cccc1Cl)C(=O)c1ccccc1S2	ATXN2 expr inh 22.4µM
COc1ccccc1NC(=O)CSc1nc2ccccc2c(=O)n1C	Nrf2 block inconclusive (no result: ATXN2 expr inh)
CC(=O)N(C)c1ccc(NC(=O)C(Sc2ccccc2)c2ccccc2)cc1 (configuration not stated)	Nrf2 block inconclusive
COc1cc(=O)n2c(c1C(=O)N(C)Cc1ccsc1)CCN(Cc1cnn(C)c1C)CC2	none (no result: A549 viability, Nrf2 activator, Nrf2 block, ATXN2 expr inh)
CNC(=O)c1sc(N2N=C3/C(=C/c4ccccc4)CCCC3C2c2ccccc2)nc1C (configuration not stated)	ATXN2 expr inh 13µM (no result: Nrf2 block, S2 tox)
COc1cc(NC(=S)NCc2cccs2)cc(OC)c1	none
COC(=O)C1=C(C(=O)c2ccccc2)C(c2ccccc2)n2nnnc2N1 (configuration not stated)	S2 tox 20µM, ATXN2 expr inh inconclusive
Nc1[nH]n(-c2ccccc2)c(=O)c1N=Nc1ccccc1[N+](=O)[O-]	none
O=C(c1ccc(Oc2ccc([N+](=O)[O-])cc2)cc1)N1CCCCCC1	Nrf2 block 5.8µM
CCOC(=O)c1cccc(NC(=O)c2ccc(NC(=O)C3CCCO3)cc2)c1 (configuration not stated)	Nrf2 block 12µM
Nc1[nH]c(C(=O)c2ccccc2)c(-c2ccccc2Br)c1C(=O)NCCc1c[nH]c2ccccc12	S2 tox 20µM, ATXN2 expr inh inconclusive (no result: A549 viability, Nrf2 block)
CCOc1nc(C#N)nc(N2CCCCC2)n1	Nrf2 block 16µM, ATXN2 expr inh inconclusive
COC(=O)[C@@H]1C[C@H](NC(=O)c2cc(C(F)(F)F)ccc2Cl)CN1Cc1cccc(O)c1	none (no result: A549 viability, Nrf2 activator, Nrf2 block, ATXN2 expr inh)
O=C(NC1CCCCC1)C(c1cccnc1)N(C(=O)CCl)c1cccc(Cl)c1 (configuration not stated)	Nrf2 activator 13µM, Nrf2 block inconclusive, S2 tox 11µM, ATXN2 expr inh 20µM
CC(=O)N1CCc2cc(S(=O)(=O)CCC(=O)Nc3ccc(C)cc3Br)ccc21	none
CC(C)CC(CSc1ccc(Br)cc1)N1CCN(CC(C)C)CCC1=O (configuration not stated)	none (no result: Nrf2 activator, S2 tox, ATXN2 expr inh)
CCN1C/C(=C/c2ccc(N3CCOCC3)cc2)C(=O)/C(=C/c2ccc(N3CCOCC3)cc2)C1	A549 viability inconclusive, Nrf2 activator inconclusive, Nrf2 block inconclusive, ATXN2 expr inh 22µM (no result: S2 tox)
Cc1ccc(/C=C/c2nc3ccccc3n2S(=O)(=O)c2ccc(Br)cc2)cc1	none (no result: Nrf2 block, S2 tox, ATXN2 expr inh)
COc1ccc(C2NC(=S)NC3=C2CCCC3=C2SCCS2)cc1 (configuration not stated)	Nrf2 activator 3.2µM, Nrf2 block inconclusive
COc1ccc(-c2nc3cc(NC(=O)CSc4ccc(C)cc4)ccc3o2)cc1	S2 tox inconclusive
O=C(COC(=O)c1cccs1)Nc1ccccc1[N+](=O)[O-]	Nrf2 activator 11.2µM
CCN(CC)C(=O)N1CCN(C(=O)N(CC)CC)CC1	none
Cc1ccc(NC(=O)c2nc[nH]c2C(=O)N[C@H](C)c2ccccc2)cc1	Nrf2 block inconclusive, S2 tox inconclusive, ATXN2 expr inh inconclusive
COc1ccc(C(=O)N(Cc2ccccc2)Cc2ccccc2)c(O)c1	Nrf2 block inconclusive (no result: Nrf2 activator, S2 tox, ATXN2 expr inh)
Cc1ccc(-n2cc(CNCCCn3ccnc3C)c(-c3ccc(F)cc3)n2)cc1	A549 viability 26µM, S2 tox inconclusive

Compound activity from PubChem BioAssay.
